Data from PubChem BioAssay AID540276 (National Center for Advancing Translational Sciences (NCATS), 2011).
Hit rate of the full screen: of about 300,000 compounds, about 5,400 (1.8%) were called active. About 28% were inconclusive and are not listed. What follows is part of a selection rich in actives, with near analogues and random picks from the rest. Unmarked numbers belong to inactive results. Calls come from the whole dose curve; tested in HEK293 cells.
% is set by controls: 0 for no effect and ±100 for the full control effect; potency is the fitted concentration of half-maximal effect.

Assay: qHTS for inhibitors of binding or entry into cells for Marburg Virus
Details: Marburg virus pseudotyped entry inhibition, cell reporter; series mostly up to 37.8 µM; activity change, negative = inhibition: at the top concentration
In the case of COc1cc2c(cc1OC)CN(C(C)C(=O)Nc1cccc(S(=O)(=O)N3CCOCC3)c1)CC2 (configuration not stated), the “activity change, negative = inhibition” value is reported as -9.06%. For Cc1cc(C)nc(N/N=C/c2ccncc2)n1, the “activity change, negative = inhibition” value was -5.04%. In the case of O=C(NNC(=S)Nc1ccccc1)c1cccc(S(=O)(=O)N2CCOCC2)c1, the “activity change, negative = inhibition” value is reported as 9.66%. In the case of Cc1ccc(Nc2c3c(nc4ccccc24)CCC3)cc1, the Potency is reported as 11.2 µM (active). With O=C(N/N=C/c1ccc(O)c2ccccc12)c1cccnc1 the Potency was “inactive”. With CCOc1ccc(-c2noc(CCC(=O)NC3CCCC3)n2)cc1OC the “activity change, negative = inhibition” value was -10.6% [at 46.1 µM]. In the case of CC(C)C(c1nnnn1CCc1ccccc1)N1CCN(C(=O)c2ccco2)CC1 (configuration not stated), the “activity change, negative = inhibition” value is reported as -1.5%. For CC(=O)c1cccc(NC(=O)Nc2ccc(C)cc2)c1, the “activity change, negative = inhibition” value was -2.02%. With S=C(NCCc1ccccc1)Nc1ccccc1 the “activity change, negative = inhibition” value was -26.5%. In the case of CCCC(=O)Nc1ccccc1N1CCN(C(=O)c2ccccc2)CC1, the “activity change, negative = inhibition” value is reported as -15.4%. In the case of Cc1ccc(OCC(=O)Oc2ccccc2[N+](=O)[O-])cc1, the “activity change, negative = inhibition” value is reported as -5.93%. In the case of COc1ccc(CCNC2=C(Cl)C(=O)N(Cc3ccccc3)C2=O)cc1OC, the Potency is reported as 11.2 µM (active). In the case of CCOc1ccc2ccccc2c1/C=N/NC(=O)c1c(C)cc(C)[nH]c1=O, the “activity change, negative = inhibition” value is reported as 22% [at 46.1 µM]. With Cc1ccc(NC(=O)NC(C)c2c(-n3cccc3)sc(C)c2C)c(C)c1 (configuration not stated) the Potency was 11.2 µM (active). For COc1ccccc1NC(=O)C(C)OC(=O)c1ccc(-n2cnnn2)cc1 (configuration not stated), the “activity change, negative = inhibition” value was -12% [at 46.1 µM]. With CC(Oc1ccc(Br)cc1)C(=O)NCC(c1ccco1)N1CCCCC1 (configuration not stated) the “activity change, negative = inhibition” value was 1.61%. In the case of CCOc1ccc(C(=O)NCC(=O)N2CCCCCCC2)cc1OCC, the “activity change, negative = inhibition” value is reported as -7.67%. For O=C(C1C=CC(C(=O)N2CCOCC2)S1)N1CCOCC1 (configuration not stated), the “activity change, negative = inhibition” value was 19.3% [at 46.1 µM]. In the case of CCOc1ccc(CCNC(=O)COC(=O)c2c(OC)cccc2OC)cc1OCC, the “activity change, negative = inhibition” value is reported as -14.9%. With O=C(c1ccccc1)C(O)(CN1CCCCC1)c1ccccc1 (configuration not stated) the “activity change, negative = inhibition” value was 0.299% [at 46.1 µM]. With Cc1ccc(Nc2ccc(C(N)=O)cc2[N+](=O)[O-])cc1 the “activity change, negative = inhibition” value was -11.4%. With Cc1ccc(CNC(=O)C(=O)c2cn(CC(=O)N3CCCC3)c3ccccc23)cc1 the “activity change, negative = inhibition” value was -19.2%. With COc1ccc(NC(=O)N2CCCC2C(=O)NCc2ccccc2Cl)cc1 (configuration not stated) the “activity change, negative = inhibition” value was 0.978%. For CC(=O)c1c(C)[nH]c(C(=O)OCC(=O)Nc2cc(S(=O)(=O)N3CCCCC3)ccc2C)c1C, the Potency was 9.2 µM (active). For Cc1nnc(SCC(=O)N2CCc3ccccc3C2)s1, the “activity change, negative = inhibition” value was 18.1%. For CC(C)CC1(C)NC(=O)N(CC(=O)Nc2ccc3c(c2)OCCO3)C1=O (configuration not stated), the “activity change, negative = inhibition” value was 4.78%. With COC1=CC(=O)OC(C)(c2ccccc2)C1 (configuration not stated) the “activity change, negative = inhibition” value was 2.7% [at 46.1 µM]. In the case of Cc1ccccc1CN1CCNC(=O)C1CC(=O)NCCC1=CCCCC1 (configuration not stated), the “activity change, negative = inhibition” value is reported as -26%. In the case of O=C(NCc1cccnc1)c1cn(-c2ccccc2)nc1-c1cccs1, the “activity change, negative = inhibition” value is reported as -14.5%. With COc1cc(-c2cc(C(=O)OCC(=O)Nc3ccc4c(c3)OCO4)c3ccccc3n2)cc(OC)c1OC the Potency was “inactive”. With Fc1ccc([C@H]2C3=C(Nc4ncnn42)c2ccccc2O[C@H]3c2ccncc2)cc1 the “activity change, negative = inhibition” value was -11%. With O=C(O)c1cc2c(cc1NC(=O)c1c(F)cccc1Cl)OCCCO2 the Potency was “inactive”. With CCN(CC)CCCC(C)Nc1ccnc2cc(Cl)ccc12 (configuration not stated) the Potency was 5.62 µM (active). In the case of COc1ccc(CCNC(=O)CSc2nc3[nH]ncc3c(=O)n2-c2cccc(C(F)(F)F)c2)cc1OC, the “activity change, negative = inhibition” value is reported as 16.5% [at 46.1 µM]. For O=C(COC(=O)c1ccc([N+](=O)[O-])cc1Cl)NC(=O)c1ccccc1, the “activity change, negative = inhibition” value was 11.8%. For Cc1ccc2c(c1)N(CC(=O)NCC1CCCO1)C(=O)CO2 (configuration not stated), the “activity change, negative = inhibition” value was 1.4% [at 46.1 µM]. For O=C(Nc1ccc(Cl)cn1)[C@H]1CCCN1S(=O)(=O)c1ccccc1, the “activity change, negative = inhibition” value was -25.6%. In the case of CC1CCCN(CCOCCOc2ccccc2-c2ccccc2)C1 (configuration not stated), the Potency is reported as 11.2 µM (active). In the case of COc1ccc(C(=O)Nc2ccnn2C2CCN(Cc3ccncc3)CC2)cc1, the “activity change, negative = inhibition” value is reported as 2.71%. In the case of Cn1c(Cl)cnc1[C@H]1CC(=O)c2cc(Cl)ccc2O1, the Potency is reported as 10 µM (active). For Cc1cc(C)c(S(=O)(=O)N(C)CC(=O)NCC2CCCO2)c(C)c1 (configuration not stated), the “activity change, negative = inhibition” value was -8.6% [at 46.1 µM]. In the case of CC(=O)C1=C(C)NC(C)=C(C(C)=O)C1c1cn(-c2ccccc2)nc1-c1cccs1, the “activity change, negative = inhibition” value is reported as -21.3%. For COCc1ccc(C(=O)NC2CC(C)(C)Cc3c2cnn3-c2ccc(C)cc2)o1 (configuration not stated), the “activity change, negative = inhibition” value was -15.2%. In the case of CS(=O)(=O)c1ccc(Cl)c(NC(=O)COC(=O)c2cccc(S(=O)(=O)N3CCCC3)c2)c1, the “activity change, negative = inhibition” value is reported as 13.1% [at 46.1 µM]. In the case of COc1cc(CN2CC(C)CC(C)C2)cc([N+](=O)[O-])c1O (configuration not stated), the “activity change, negative = inhibition” value is reported as 6.01%. In the case of CCOC(=O)CCP(=O)(O)C(O)(c1ccccc1)c1ccccc1, the “activity change, negative = inhibition” value is reported as 10.9%. In the case of CCOc1ccc(CCNC(=O)c2ccc3c(c2)sc2nc(-c4ccc(F)cc4)cn23)cc1OCC, the Potency is reported as 2.51 µM (active). With Cc1ccc(C(=O)NNC(=O)c2ccncc2)cc1S(=O)(=O)N1CCCCC1 the “activity change, negative = inhibition” value was -0.132%. With CCOC(=O)c1ccc(N2C(=O)c3n[nH]c(C)c3C2c2ccc(O)c(OC)c2)cc1 (configuration not stated) the “activity change, negative = inhibition” value was -7.6% [at 46.1 µM]. In the case of O=C(NN=Cc1ccccc1O)NN=Cc1ccccc1O, the Potency is reported as 3.98 µM (active). For Cc1cc(S(=O)(=O)NCC(C)C)ccc1OCC(=O)NC1CC1, the “activity change, negative = inhibition” value was 9.84%. With c1ccc(C2c3[nH]c4ccccc4c3CCN2Cc2cccn2-c2cccnc2)nc1 (configuration not stated) the “activity change, negative = inhibition” value was -6.35% [at 46.1 µM].
